Results taken from PMC4336329 (PLoS ONE, 2015).
About 14,000 (4.5%) of roughly 310,000 compounds showed an effect of 50% or more. Effects have a minus sign here. This is one part of a sample in which strong results are shown more often than they occur.

Target: human ether-à-go-go-related gene (hERG) potassium channel (human, UniProt Q12809)
Assay: primary screen, population patch clamp on CHO cells stably expressing hERG; higher = less effect of the substance
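Note: peak tail current of the secondary pulse compared with the same well before compound.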

Sequence of human ether-à-go-go-related gene (hERG) potassium channel (Q12809 whole entry, looked up): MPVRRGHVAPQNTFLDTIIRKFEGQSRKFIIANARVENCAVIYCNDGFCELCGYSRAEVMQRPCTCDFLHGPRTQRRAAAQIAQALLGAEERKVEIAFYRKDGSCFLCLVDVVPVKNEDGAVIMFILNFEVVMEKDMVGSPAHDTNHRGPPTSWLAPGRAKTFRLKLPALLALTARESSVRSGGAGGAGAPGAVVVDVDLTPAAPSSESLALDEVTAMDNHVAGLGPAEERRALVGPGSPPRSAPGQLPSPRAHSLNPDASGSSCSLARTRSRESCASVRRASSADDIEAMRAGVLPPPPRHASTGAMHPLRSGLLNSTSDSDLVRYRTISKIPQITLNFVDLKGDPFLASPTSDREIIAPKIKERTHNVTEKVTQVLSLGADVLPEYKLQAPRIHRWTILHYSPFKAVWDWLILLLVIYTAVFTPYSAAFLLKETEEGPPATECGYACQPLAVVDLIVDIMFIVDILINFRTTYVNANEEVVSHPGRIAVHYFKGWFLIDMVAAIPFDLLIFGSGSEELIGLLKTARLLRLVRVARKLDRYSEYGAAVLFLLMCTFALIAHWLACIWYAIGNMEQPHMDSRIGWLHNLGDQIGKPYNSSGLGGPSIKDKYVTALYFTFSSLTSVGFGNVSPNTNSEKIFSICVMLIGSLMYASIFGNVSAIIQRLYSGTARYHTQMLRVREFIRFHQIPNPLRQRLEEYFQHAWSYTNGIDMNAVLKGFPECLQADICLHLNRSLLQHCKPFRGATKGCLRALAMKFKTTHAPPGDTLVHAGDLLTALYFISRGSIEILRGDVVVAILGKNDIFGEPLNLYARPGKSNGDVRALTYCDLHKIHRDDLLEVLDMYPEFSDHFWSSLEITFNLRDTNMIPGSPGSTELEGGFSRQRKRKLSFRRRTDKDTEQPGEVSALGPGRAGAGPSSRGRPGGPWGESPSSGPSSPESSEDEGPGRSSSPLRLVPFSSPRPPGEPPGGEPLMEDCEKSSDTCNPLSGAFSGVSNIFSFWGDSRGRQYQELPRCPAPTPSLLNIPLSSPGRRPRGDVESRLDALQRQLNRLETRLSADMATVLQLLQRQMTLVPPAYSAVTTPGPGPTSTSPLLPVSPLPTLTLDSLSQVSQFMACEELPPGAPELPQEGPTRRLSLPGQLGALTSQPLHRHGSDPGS

Compound	hERG current change (%, negative = inhibition) at 10uM
O=c1cc(CN2CCN(S(=O)(=O)c3ccc4c(c3)OCCO4)CC2)c2ccc(O)cc2o1	-4.32%
O=C(c1cc(COc2ccc(F)cc2Cl)on1)N1CCCCCC1	-3.89%
Cc1ccc(NC(=O)c2sc3nc(C)nc(N4CCN(c5ccccn5)CC4)c3c2C)c(C)c1	-40.1%
Brc1cc2c(cc1/C=N/Nc1nc(N3CCOCC3)nc(N3CCOCC3)n1)OCO2	-5%
Cc1ccc(-c2nn(-c3cccc(F)c3)cc2CN2CCN(c3ccccn3)CC2)o1	-26.5%
CCOC(=O)C1CCCN(C(=O)Cn2nc(C)n3c(cc4c(OC)cccc43)c2=O)C1 (stereo not drawn)	-6.37%
CCOc1ccc(-c2n[nH]c(C)c2-c2ccccn2)c(O)c1	13.6%
CCOc1ccc(N2C(=O)CC(N(CCc3ccc(OC)cc3)C(=O)c3cccc(F)c3)C2=O)cc1 (stereo not drawn)	-63%
O=C(Cn1ccc(C(F)(F)F)n1)Nc1cccc(S(=O)(=O)N2CCCCC2)c1	-60.5%
CCc1ccc(Nc2nnc(SCc3cc(=O)n4ccsc4n3)s2)cc1	-11.5%
Cc1ccc(NC(=S)NCc2ccccc2Cl)c(C)c1	2.81%
CCOC(=O)C1(Cc2cccc(OC)c2)CCN(CC=C(C)C)CC1	-22%
COc1ccc(NC(=O)NNC(=O)C(C)Oc2ccc3ccccc3c2)cc1OC (stereo not drawn)	-16.2%
CC(=O)/C=C(\C)N=Nc1c(O)[nH]c2ccccc12	5.48%
COc1ccccc1N(CC(O)Cn1ccnc1C)S(=O)(=O)c1ccc(C)cc1.Cl (stereo not drawn)	-39.3%
COCC1CCN(Cc2cn(Cc3ccccc3)nc2-c2cc3ccccc3o2)CC1	-76.6%
O=C(NCC(=O)N1CCN(S(=O)(=O)c2ccccc2)CC1)c1ccc2ccccc2c1	-53.5%
O=C(c1ccc(C(F)(F)F)cc1)C1CCCN(C(=O)CCc2cnccn2)C1 (stereo not drawn)	-15.1%
CCC1CCCCN1CC(=O)c1c(C)[nH]c2ccc(OC)cc12 (stereo not drawn)	-20.6%
COc1cc2c(cc1OC)C(c1cc3cc4c(cc3[nH]c1=O)OCO4)N(C(=O)C(C)C)CC2 (stereo not drawn)	-4.79%
CCCCCn1c(=O)[nH]c2cc(C(=O)N3CCN(C(=O)OCC)CC3)ccc2c1=O	-9.61%
COC(=O)c1c(NC(C)=O)sc(C(=O)Nc2ccccc2OC)c1C	16.2%
O=C(CSc1nnc(CNC(=O)c2cccs2)o1)NC1CCCCC1	-24%

Compound	hERG current change (%, negative = inhibition) at 10uM
CCOC(=O)N1CCc2c(sc(NC(=O)c3ccc(S(=O)(=O)N4CCCC4)cc3)c2C#N)C1	19.3%
CCn1c2ccccc2c2cc(/C=N/n3c(C)nnc3C)ccc21	-25%
COc1ccccc1C1CC(c2cccs2)=Nc2ccccc2S1 (stereo not drawn)	14.4%
CC(=O)Nc1ccc(NC(=O)C(C)Sc2nnc(C3CC3)n2-c2ccccc2)cc1 (stereo not drawn)	8.37%
CCOc1cc2[nH]c(=O)n(CCCN3CCN(c4ccc(OC)cc4)CC3)c(=O)c2cc1OCC	-67.8%
O=C(c1ccc(Cl)nc1)N1CCN(C/C=C/c2ccccc2)CC1	-44.1%
Cc1cccn2c(=O)c3cc(C(=O)NCc4ccco4)c(=N)n(CCOCCO)c3nc12	-74.9%
NC(=O)C1(N2CCCCC2)CCN(CC(=O)Nc2ccccc2-c2ccccc2)CC1	14.6%
Cc1ccc(C(=O)Nc2ccccc2SCC2CSc3nc4ccccc4c(=O)n32)cc1 (stereo not drawn)	-68.4%
CC(C)CC1c2[nH]c3ccccc3c2CCN1C(=O)CCC(=O)N(C)C (stereo not drawn)	3.88%
CC1(C)C(CO)=CC(=O)C2=C1SCC(=O)N2	-16.3%
O=C1N=C(N2CCN(Cc3ccccc3)CC2)S/C1=C/c1cccs1	-41.1%
Cc1ncc(CN2CCCC(C(=O)Nc3ccc(-c4cccc(F)c4)cc3)C2)cn1 (stereo not drawn)	-73.2%
C=CCNC(=O)c1c(Cl)cnn1-c1ccc(C)cc1	-4.22%
COC(=O)CN(C#N)c1nc(NCc2ccccc2)nc(OC)n1	-1.33%
CCc1ccc2[nH]c(=O)c(CN(CCN3CCCC3)C(=O)NC3CCCCC3)cc2c1	-40.9%
CCCc1cc(NCc2ccccn2)n2nc(C)c(-c3ccccc3)c2n1	4.77%
CC1CCN(C2CC(=O)N(c3ccccc3)C2=O)CC1 (stereo not drawn)	8.4%
Cc1ccc(S(=O)(=O)Nc2c(NC3CCCCC3)c3ccccc3oc2=O)c(C)c1	-19.6%
COc1ccccc1N1CCN(S(=O)(=O)c2ccc(-n3cnnn3)cc2)CC1	-72%
CCOC(=O)c1c(C)c(C(=O)NCCN2CCOCC2)c(C)n1C	15.1%
COc1cccc(OC)c1C(=O)Nc1c(C(=O)N2CCN(c3ccccn3)CC2)oc2ccccc12	-61.6%
